What all share (assay): DAPPL (digital affinity profiling via proximity ligation, sequencing); 10 mM Tris-HCl pH 7.5, 50 mM NaCl, 1 mM DTT, 4% glycerol, room temperature, 30 min; GST-TFs on glutathione beads, 16-mer random dsDNA library, 0.1% formaldehyde crosslink after washing; high values mean tight binding
Conditions in all cases: protein: recombinant; tags: N-terminal GST; dsDNA, one strand shown

For one assay, the target named is T1, ERF (Homo sapiens, UniProt P50548 1-548).
T1 sequence: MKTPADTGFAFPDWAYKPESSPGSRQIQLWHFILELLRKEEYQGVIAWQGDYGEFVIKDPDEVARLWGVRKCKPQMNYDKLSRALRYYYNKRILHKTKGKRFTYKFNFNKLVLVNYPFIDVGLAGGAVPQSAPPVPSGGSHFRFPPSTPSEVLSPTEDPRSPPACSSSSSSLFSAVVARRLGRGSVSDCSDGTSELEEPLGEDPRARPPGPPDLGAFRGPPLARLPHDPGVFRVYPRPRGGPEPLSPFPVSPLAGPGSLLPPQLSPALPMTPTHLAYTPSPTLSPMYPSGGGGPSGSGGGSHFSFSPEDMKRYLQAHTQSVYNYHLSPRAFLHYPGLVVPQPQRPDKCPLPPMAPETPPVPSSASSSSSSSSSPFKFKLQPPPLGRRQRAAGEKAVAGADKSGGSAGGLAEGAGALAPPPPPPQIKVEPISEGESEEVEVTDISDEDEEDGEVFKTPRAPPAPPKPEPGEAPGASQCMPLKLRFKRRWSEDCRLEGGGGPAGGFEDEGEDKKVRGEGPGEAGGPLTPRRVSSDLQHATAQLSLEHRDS
A digest of the protocol: (§1)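 Human transcription factors carrying a GST fusion were produced in yeast, bound to glutathione beads, tagged with DNA barcodes and pooled together with a tag-only sample. Each pool was held with 200 nmole of a random double-stranded 16-mer DNA library in Tris/NaCl/DTT/glycerol buffer for 30 min at room temperature, then washed, crosslinked in 0.1% formaldehyde, proximity-ligated with BsaI/T4 ligase (1 h, 37 °C), PCR-amplified and sequenced on an Illumina NextSeq500. Binding signal is the read frequency of each hexamer for a given factor divided by its frequency in the tag-only sample.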

In a further assay the target is T2, ETV3L (Homo sapiens, UniProt Q6ZN32 1-361).
T2 sequence: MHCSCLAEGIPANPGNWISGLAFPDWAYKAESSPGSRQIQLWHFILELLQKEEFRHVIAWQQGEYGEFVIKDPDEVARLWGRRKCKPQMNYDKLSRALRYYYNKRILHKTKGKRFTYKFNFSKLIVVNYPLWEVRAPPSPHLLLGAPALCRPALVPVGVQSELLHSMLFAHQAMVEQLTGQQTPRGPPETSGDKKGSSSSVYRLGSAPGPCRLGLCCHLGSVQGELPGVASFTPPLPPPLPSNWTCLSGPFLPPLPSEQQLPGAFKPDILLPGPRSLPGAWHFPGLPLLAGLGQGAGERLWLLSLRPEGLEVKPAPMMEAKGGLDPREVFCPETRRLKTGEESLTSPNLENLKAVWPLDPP
The essentials:
as §1

In the next assay the target is T3, ETS2 (Homo sapiens, UniProt P15036 1-469).
T3 sequence: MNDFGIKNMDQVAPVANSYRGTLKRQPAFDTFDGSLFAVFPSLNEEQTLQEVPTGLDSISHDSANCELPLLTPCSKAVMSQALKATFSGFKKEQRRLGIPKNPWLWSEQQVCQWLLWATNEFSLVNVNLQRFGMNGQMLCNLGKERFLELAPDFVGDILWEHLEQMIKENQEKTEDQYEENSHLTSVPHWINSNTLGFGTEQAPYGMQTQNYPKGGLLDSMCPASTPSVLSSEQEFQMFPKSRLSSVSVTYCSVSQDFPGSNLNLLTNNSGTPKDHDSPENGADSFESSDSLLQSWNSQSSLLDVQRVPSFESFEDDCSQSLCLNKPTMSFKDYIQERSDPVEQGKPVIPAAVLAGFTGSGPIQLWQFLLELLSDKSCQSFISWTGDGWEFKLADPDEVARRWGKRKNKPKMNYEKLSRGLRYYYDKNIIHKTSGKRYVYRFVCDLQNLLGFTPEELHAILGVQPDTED
A digest of the protocol:
as §1

A further assay concerns the target T4, SPDEF (Homo sapiens, UniProt O95238 1-335).
T4 sequence: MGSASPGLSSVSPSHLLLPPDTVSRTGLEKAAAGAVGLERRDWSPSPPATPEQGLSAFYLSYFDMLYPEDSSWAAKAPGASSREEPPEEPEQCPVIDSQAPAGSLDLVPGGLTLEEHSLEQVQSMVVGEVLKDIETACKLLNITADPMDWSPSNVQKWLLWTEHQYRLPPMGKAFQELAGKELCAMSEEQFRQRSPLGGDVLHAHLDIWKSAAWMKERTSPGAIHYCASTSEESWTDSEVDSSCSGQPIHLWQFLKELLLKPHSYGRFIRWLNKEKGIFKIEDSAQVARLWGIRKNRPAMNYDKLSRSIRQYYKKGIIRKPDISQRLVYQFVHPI
The essentials:
as §1

The next assay has as its target T5, ETV7 (Homo sapiens, UniProt Q9Y603 1-341).
T5 sequence: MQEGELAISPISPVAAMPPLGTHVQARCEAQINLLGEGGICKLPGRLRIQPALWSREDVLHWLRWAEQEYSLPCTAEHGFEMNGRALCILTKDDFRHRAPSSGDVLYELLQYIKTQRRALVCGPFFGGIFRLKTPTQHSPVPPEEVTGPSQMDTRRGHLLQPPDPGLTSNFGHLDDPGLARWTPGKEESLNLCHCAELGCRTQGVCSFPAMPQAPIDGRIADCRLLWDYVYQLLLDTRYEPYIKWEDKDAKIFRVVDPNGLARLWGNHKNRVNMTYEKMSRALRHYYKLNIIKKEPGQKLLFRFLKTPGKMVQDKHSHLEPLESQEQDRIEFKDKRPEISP
A digest of the protocol: as §1

The target of the next assay is T6, ELF5 (Homo sapiens, UniProt Q9UKW6-2 1-255).
T6 sequence: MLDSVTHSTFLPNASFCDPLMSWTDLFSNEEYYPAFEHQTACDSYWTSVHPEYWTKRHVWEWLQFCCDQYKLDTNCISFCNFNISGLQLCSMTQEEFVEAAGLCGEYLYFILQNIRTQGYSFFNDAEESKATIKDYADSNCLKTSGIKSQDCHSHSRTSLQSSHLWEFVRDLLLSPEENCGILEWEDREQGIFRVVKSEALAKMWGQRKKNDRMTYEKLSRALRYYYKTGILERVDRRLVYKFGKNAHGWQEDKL
The essentials: as §1

In the next assay the target is T7, ETV3 (Homo sapiens, UniProt P41162-2 1-143).
T7 sequence: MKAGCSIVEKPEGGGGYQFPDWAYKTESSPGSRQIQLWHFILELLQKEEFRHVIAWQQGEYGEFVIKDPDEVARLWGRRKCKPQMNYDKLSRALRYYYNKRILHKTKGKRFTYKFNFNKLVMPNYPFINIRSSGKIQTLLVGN
The essentials:
as §1

The target of a further assay is ETV6 (Homo sapiens, UniProt P41212 1-452). A digest of the protocol: as §1
ETV6, sequence (P41212 whole entry): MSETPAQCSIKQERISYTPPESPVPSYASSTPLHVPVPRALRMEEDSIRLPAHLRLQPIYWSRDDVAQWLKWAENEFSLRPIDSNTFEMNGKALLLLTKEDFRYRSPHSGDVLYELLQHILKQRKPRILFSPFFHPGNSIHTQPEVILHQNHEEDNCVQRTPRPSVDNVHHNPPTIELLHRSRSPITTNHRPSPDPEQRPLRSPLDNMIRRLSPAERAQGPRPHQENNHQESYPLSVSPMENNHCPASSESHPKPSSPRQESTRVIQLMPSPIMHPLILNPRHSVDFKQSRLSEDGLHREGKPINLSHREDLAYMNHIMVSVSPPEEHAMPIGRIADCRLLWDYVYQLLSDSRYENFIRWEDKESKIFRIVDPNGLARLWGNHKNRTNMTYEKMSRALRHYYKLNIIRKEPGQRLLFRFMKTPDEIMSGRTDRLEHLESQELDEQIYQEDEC

GAACTT: the binding signal with ERF was 1.56 fold enrichment (6-mer frequency, TF over GST control); with ETV3L it was 1.58 fold enrichment (6-mer frequency, TF over GST control); with ETS2, 1.61 fold enrichment (6-mer frequency, TF over GST control); in the assay with SPDEF, 1.61 fold enrichment (6-mer frequency, TF over GST control); with ETV7 it was 1.62 fold enrichment (6-mer frequency, TF over GST control); with ELF5, 1.96 fold enrichment (6-mer frequency, TF over GST control). Also, the binding signal in the assay with ETV3 is 1.69 fold enrichment (6-mer frequency, TF over GST control); with ETV6 it was 1.73 fold enrichment (6-mer frequency, TF over GST control).
On to TTCCAG, for which the binding signal is 1.09 fold enrichment (6-mer frequency, TF over GST control) with ERF; 1.09 fold enrichment (6-mer frequency, TF over GST control) with ETV3L; 1.12 fold enrichment (6-mer frequency, TF over GST control) with ETS2; 1.04 fold enrichment (6-mer frequency, TF over GST control) with SPDEF; 1.16 fold enrichment (6-mer frequency, TF over GST control) in the assay with ETV7; 1.18 fold enrichment (6-mer frequency, TF over GST control) with ELF5. Moreover, the binding signal in the assay with ETV3 is 1.06 fold enrichment (6-mer frequency, TF over GST control); with ETV6, 1.15 fold enrichment (6-mer frequency, TF over GST control).
On to AACGAA, for which the binding signal with ERF was 1.12 fold enrichment (6-mer frequency, TF over GST control); with ETV3L, 1.16 fold enrichment (6-mer frequency, TF over GST control); in the assay with ETS2, 1.18 fold enrichment (6-mer frequency, TF over GST control); with SPDEF, 1.1 fold enrichment (6-mer frequency, TF over GST control); in the assay with ETV7, 1.25 fold enrichment (6-mer frequency, TF over GST control); with ELF5 it was 1.09 fold enrichment (6-mer frequency, TF over GST control). The binding signal was 1.11 fold enrichment (6-mer frequency, TF over GST control) in the assay with ETV3 and 1.17 fold enrichment (6-mer frequency, TF over GST control) in the assay with ETV6.
With TATAGC, the binding signal in the assay with ERF was 1.24 fold enrichment (6-mer frequency, TF over GST control); with ETV3L it was 1.25 fold enrichment (6-mer frequency, TF over GST control); with ETS2 it was 1.18 fold enrichment (6-mer frequency, TF over GST control); with SPDEF it was 1.18 fold enrichment (6-mer frequency, TF over GST control); with ETV7 it was 1.19 fold enrichment (6-mer frequency, TF over GST control); with ELF5, 1.13 fold enrichment (6-mer frequency, TF over GST control). The binding signal with ETV3 was 1.2 fold enrichment (6-mer frequency, TF over GST control); with ETV6, 1.15 fold enrichment (6-mer frequency, TF over GST control).
As to TACGCC, the binding signal with ERF was 1.36 fold enrichment (6-mer frequency, TF over GST control); in the assay with ETV3L, 1.36 fold enrichment (6-mer frequency, TF over GST control); with ETS2, 1.29 fold enrichment (6-mer frequency, TF over GST control); with SPDEF, 1.26 fold enrichment (6-mer frequency, TF over GST control); in the assay with ETV7, 1.19 fold enrichment (6-mer frequency, TF over GST control); in the assay with ELF5, 1.2 fold enrichment (6-mer frequency, TF over GST control). Besides, the binding signal with ETV3 was 1.27 fold enrichment (6-mer frequency, TF over GST control); with ETV6 it was 1.28 fold enrichment (6-mer frequency, TF over GST control).
With ATCTGA, the binding signal in the assay with ERF is 1.2 fold enrichment (6-mer frequency, TF over GST control); with ETV3L, 1.19 fold enrichment (6-mer frequency, TF over GST control); with ETS2, 1.17 fold enrichment (6-mer frequency, TF over GST control); with SPDEF, 1.1 fold enrichment (6-mer frequency, TF over GST control); with ETV7, 1.04 fold enrichment (6-mer frequency, TF over GST control); in the assay with ELF5 it was 1.08 fold enrichment (6-mer frequency, TF over GST control). For the same sequence, the binding signal with ETV3 is 1.06 fold enrichment (6-mer frequency, TF over GST control); with ETV6 it was 1.13 fold enrichment (6-mer frequency, TF over GST control).
For the sequence CAGGAA, the binding signal with ERF is 1.42 fold enrichment (6-mer frequency, TF over GST control); with ETV3L, 1.53 fold enrichment (6-mer frequency, TF over GST control); with ETS2, 1.75 fold enrichment (6-mer frequency, TF over GST control); with SPDEF, 1.53 fold enrichment (6-mer frequency, TF over GST control); with ETV7, 1.52 fold enrichment (6-mer frequency, TF over GST control); with ELF5, 2.12 fold enrichment (6-mer frequency, TF over GST control). Besides, the binding signal with ETV3 was 1.72 fold enrichment (6-mer frequency, TF over GST control); with ETV6 it was 1.83 fold enrichment (6-mer frequency, TF over GST control).

The values are drawn from PMC7862700, “An all-to-all approach to the identification of sequence-specific readers for epigenetic DNA modifications on cytosine”.
